Among the data in PubChem BioAssay AID743366 (National Center for Advancing Translational Sciences (NCATS), 2014) are activity (normalised, proliferation) values, retold here.

Non-standard residues stand in square brackets, D forms with d. Residues, ends and D or L forms follow the SMILES beside them. Orn = NCCC[C@H](N)C(=O)O

A short description of this assay: qHTS profiling of inhibitors of Plasmodium falciparum (HB3) proliferation (acoustic dispense). The note with it: P. falciparum HB3 in erythrocytes, SYBR Green, 72 h; at 49.8 µM (top of the series) unless noted.
On to `CC1(C)N=C(N)N=C(N)N1c1ccc(Cl)cc1`, for which the activity (normalised, proliferation) was -0.199%. Then `C=CCn1c(=O)c2cnc(Nc3ccc(N4CCN(C)CC4)cc3)nc2n1-c1cccc(C(C)(C)O)n1`, with -0.406%.

Consider `CC1(CN2CCC(n3c(=O)[nH]c4ccccc43)CC2)OCc2ccccc2-n2cccc21` (centres undefined), for which the activity (normalised, proliferation) amounted to 24.8%. Take `CC[C@]1(O)C[C@H]2CN(CCC3=c4ccccc4=N[C]3[C@@](C(=O)OC)(c3cc4c(cc3OC)N(C)[C@H]3[C@@](O)(C(N)=O)[C@H](O)[C@]5(CC)C=CCN6CC[C@]43[C@@H]65)C2)C1`: the activity (normalised, proliferation) amounted to 2.35%. Then `Cn1c2ccccc2c2c3c(c4c5ccccc5n(CCC#N)c4c21)CNC3=O`, with 106%. For `O=C(Nc1cn[nH]c1-c1nc2ccc(CN3CCOCC3)cc2[nH]1)NC1CC1`, the activity (normalised, proliferation) is 1.76%.

With `CCCCN(CCCC)CC(O)c1cc(Cl)cc2c1-c1ccc(Cl)cc1C2=Cc1ccc(Cl)cc1` (centres undefined), the activity (normalised, proliferation) is -1.5%.

`c1cncc(CN2CCC(n3ncc4c(N5CCOCC5)nc(-c5ccc6[nH]ccc6c5)nc43)CC2)c1`: the activity (normalised, proliferation) was -0.669%. Take `Cc1nc2c(C#N)cccc2n1-c1ccc(C(=O)NC2CC2)s1`: the activity (normalised, proliferation) worked out at 1.48%. For the molecule `CC(C)C[C@@H]1NC(=O)[C@H](CCCN)NC(=O)[C@H](C(C)C)NC(=O)[C@@H]2CCCN2C(=O)[C@@H](Cc2ccccc2)NC(=O)[C@H](CC(C)C)NC(=O)[C@H](CCCN)NC(=O)[C@H](C(C)C)NC(=O)[C@@H]2CCCN2C(=O)[C@@H](Cc2ccccc2)NC1=O` (cyclo(V[Orn]L[dF]PV[Orn]L[dF]P)), the activity (normalised, proliferation) stood at 3.19%. Then `NC1CCC(Nc2nc(Nc3ccc(C(=O)N4CCCCC4)cc3)c3ncn(-c4cccc(F)c4)c3n2)CC1` (centres undefined), with -0.546%; and `FC(F)c1nc2ccccc2n1-c1nc(N2CCOCC2)nc(N2CCOCC2)n1`, with 25.3%; and `COc1cc([C@@H]2c3cc4c(cc3[C@@H](O[C@@H]3O[C@@H]5CO[C@@H](c6cccs6)O[C@@H]5[C@H](O)[C@@H]3O)[C@H]3COC(=O)[C@H]23)OCO4)cc(OC)c1O`, with -0.0351%. Under `CO[C@@H]1C(N(C)C(=O)c2ccccc2)C[C@H]2O[C@]1(C)n1c3ccccc3c3c4c(c5c6ccccc6n2c5c31)C(=O)NC4=O` (some centres undefined) stands 17.3%. `O=C1C(=O)c2ccccc2C(O)=C1C1CCC(c2ccc(Cl)cc2)CC1` (centres undefined): the activity (normalised, proliferation) was 3.49%. Under `Cn1c(=O)n(-c2ccc(C(C)(C)C#N)cc2)c2c3cc(-c4cnc5ccccc5c4)ccc3ncc21` stands 1.54%; under `NC(=NCCCCCCN=C(N)N=C(N)Nc1ccc(Cl)cc1)N=C(N)Nc1ccc(Cl)cc1`, 8.37%. Then `CC[C@H]1OC(=O)[C@H](C)C(=O)[C@H](C)[C@@H](O[C@H]2O[C@H](C)C[C@H](N(C)C)[C@@H]2O)[C@](C)(OC)C[C@@H](C)C(=O)[C@H](C)[C@H]2N(CCCCn3cnc(-c4cccnc4)c3)C(=O)O[C@]12C`, with 5.95%; and `Clc1ccc2c(N3CCN(CCCN4CCN(c5ccnc6cc(Cl)ccc56)CC4)CC3)ccnc2c1`, with -2.19% [at 23.2 µM].
